The whole screen tested about 48,000 compounds, of which about 13,000 (27%) showed an effect of 50% or more. The list shows a part of the results.
Test system: Wolbachia pipientis
Assay: Anti-Wolbachia Cell-Based Screen
Format: functional
Set-up: scale not given: in the data most compounds retested in dose-response had high values
Conditions: 5 µM

Structure (SMILES) | Percent Effect
CC(C)OCCC(=O)Nc1c(-c2ccc(F)cc2)ncn1C | 6.912%
CN(C)c1cc(C(F)(F)F)nc(N2CCCC2c2ccccn2)n1 (stereo not drawn) | 96.36%
Cc1cnn(CC2CCCN2CC(=O)Nc2nccs2)c1 (stereo not drawn) | 91.79%
Cc1cccc(C(=O)NC2CCN(c3cnn(C)c3)C2=O)n1 (stereo not drawn) | -1.568%
Cc1cc(=O)[nH]c(=O)n1COCc1ccccc1 | 71.08%
COCCN(Cc1ccc(F)cc1Cl)C(=O)c1cc(C)no1 | 3.523%
CC1CNC(=O)CCN1Cc1cc(O)c2cccc(F)c2n1 (stereo not drawn) | -25.66%
OCCCN1CCc2onc(C(c3ccccc3)c3ccccc3)c2C1 | 6.435%
O=C(CSCC1CC1)N1CCCC(c2nccn2Cc2ccccn2)C1 (stereo not drawn) | -4.276%
CCNc1ncc(C(=O)N(C)CCc2nc3cc(Cl)ccc3[nH]2)cn1 | -2.741%
CC(C)(NS(C)(=O)=O)c1nc(-c2cccc(Cl)c2)no1 | 115.9%
FC(F)(F)Oc1ccc(-c2c[nH]c([C@@H]3COCCN3)n2)cc1 | -3.996%
CCc1c(C)nn(C)c1NC(=O)N1CCCOC(Cn2cccn2)C1 (stereo not drawn) | -2.471%
Cc1ccc(C(=O)N(Cc2ccc(F)cc2F)C2CC2)c(=O)[nH]1 | -11.26%
Cc1ccc(CN2CC[C@H]3OCC[C@@]3(C(=O)N3CCCO3)C2)s1 | 100.6%
CC(C)CN(C(=O)COc1ccc(C(N)=O)cc1)C1CCN(C)CC1 | -11.28%
O=C1COC2(CCN(C(=O)c3cnccn3)CC2)CN1CC1CC1 | -3.882%
O=C(N1CCCCC1)N1CCN(c2ccc(Cl)nn2)C(=O)C1 | 123%
CNC(=O)C1CCCCN1C(=O)c1csc(-c2ccccc2)n1 (stereo not drawn) | -0.9781%
Cn1cnc2c1CCN(c1ccnc(-c3ccccc3)n1)C2 | -10.53%
CCc1nnc(CN(C)c2nccc(N3CCCC(O)C3)n2)o1 (stereo not drawn) | 80.06%
NC(=O)Cn1ccc(NC(=O)C2(c3cccc(F)c3)CCC2)n1 | -8.022%
CCOCC(=O)N1C[C@H]2CN(CC3CC3)C(=O)[C@H]2C1 | -26.93%
CCCN1CCN(Cc2cn(CCC(N)=O)c3ccccc23)CC1 | 5.612%
CN(C)C(=O)C1CN(Cc2nccs2)CCN(S(C)(=O)=O)C1 (stereo not drawn) | 115%

Structure (SMILES) | Percent Effect
O=C(O)C(F)(F)F.O=C(O)C(F)(F)F.O=C1N(Cc2cccnc2)CCC12CCCN(c1ncccn1)C2 (stereo not drawn) | 94.5%
Cc1cc(Br)cnc1NCCN1CCC(N(C)C)CC1 | 23.33%
CC(C)CN(Cc1ccc(C(F)(F)F)nc1)Cc1cnn(C)c1 | -7.949%
COc1ccc(Cl)cc1CS(=O)(=O)Cc1nc(C2CC2)no1 | 17.46%
Cc1cccc(NC(=O)CN2C(=O)CC(C)(C)c3ccccc32)n1 | 106.1%
Cc1cccc(C2CCCN(C(=O)C3CCN(CC(N)=O)CC3)C2)c1 (stereo not drawn) | -11.42%
Cn1ccnc1C(=O)NCCS(=O)(=O)c1ccc(C(C)(C)C)cc1 | 15.11%
Cc1ccsc1CN(CCN(C)C)Cc1ccccn1 | 2.739%
Cc1nc(C(=O)N2CCCC2c2c(C)nn(C)c2C)ccc1C#N (stereo not drawn) | -5.29%
Cc1ccc(CN2CCc3[nH]nc(C(=O)N4CCNC(=O)C4)c3C2)s1.O=C(O)C(F)(F)F | -6.156%
O=C(NCC1CCOCC1)c1cc(-c2ccncc2)c2cnccc2n1 | 108.8%
CCOC1CCN(C(=O)c2cnn(-c3ccccc3Cl)c2)CC1 | -5.801%
CCCc1cc(C(=O)N2C[C@@H](C)[C@](O)(C3CCC3)C2)[nH]n1 | -1.382%
Cc1ncsc1C(=O)NCc1cccs1 | -3.425%
CC(C)(C(=O)NCc1n[nH]c(=O)[nH]1)c1ccc(F)cc1 | 1.866%
Cc1cc(CN2CCc3nn(C(C)C)c(=O)cc3C2)no1 | -4.35%
CN(C)C(=O)c1ccn(-c2ccc3ccccn23)n1 | 2.89%
O=C1CN(C(=O)C2CCOCC2)CCN1Cc1ccc(Cl)cc1 | -5.322%
COc1ccnc(N2CCN(C(=O)c3ccn(C)c(=O)c3)CC2)n1 | 101.7%
COc1cccc(C(=O)N2CCCCC2CNC(N)=O)c1 (stereo not drawn) | 4.596%
O=C(NCC1CC1)Nc1cnc2ccc(F)cc2c1O | 100.3%
COc1cccc(NC(=O)Cc2c(C)nc3c(c2C)c(=O)[nH]n3C)c1 | 0.5633%
Cc1noc(C)c1CN1CC2(CCN(C(=O)c3ccoc3C)C2)CC1=O (stereo not drawn) | -6.391%
CCOCc1ncn2c1CN(C(=O)Nc1ccccc1CC)CC2 | 104.8%
CC(C)(C)c1cnc(CN2CCC(NC(=O)C3CCOCC3)CC2)o1 | -13.41%

Structure (SMILES) | Percent Effect
CCOCc1nc(CSc2ccncc2)n(C2CCN(C)CC2)n1 | 13.12%
COc1cccc(NC(=O)NC(C)c2ccc3c(c2)CC(=O)N3)c1 (stereo not drawn) | -1.814%
COCc1cc(CN(C)C(=O)CCC(=O)Nc2cc(C)ccc2F)n[nH]1 | -13.49%
CN(C)[C@@H]1COC[C@@H]2CN(Cc3ccc4c(c3)OCO4)C[C@@H]21.O=C(O)C(F)(F)F.O=C(O)C(F)(F)F | -14.92%
COCC1CC2(CCN(Cc3ccc(OC)cc3)CC2)CN1C(C)C.O=C(O)C(F)(F)F.O=C(O)C(F)(F)F (stereo not drawn) | -13.29%
Cn1cc(CN2CCCC3(COCCN(Cc4c[nH]nn4)C3)C2)cn1.O=C(O)C(F)(F)F.O=C(O)C(F)(F)F (stereo not drawn) | -3.726%
CC(C)C(Sc1nncn1C1CC1)C(=O)NCc1cccnc1 (stereo not drawn) | 102%
COCCN1CCOCC2(CCCN(Cc3ccc(C)o3)C2)C1.O=C(O)C(F)(F)F.O=C(O)C(F)(F)F (stereo not drawn) | 4.497%
COc1ccc(N2CCC(N(C)C(=O)Nc3ccncc3)CC2)cc1 | 86.34%
COc1ncccc1C(=O)N1C[C@@H]2COC[C@]2(CN(C)C)C1.O=C(O)C(F)(F)F.O=C(O)C(F)(F)F | -15.94%
O=C(NC1CCCN(c2ncccn2)C1)c1cn2ccccc2n1 (stereo not drawn) | -4.664%
COc1cc2cc(C)c(SCCN3CCCC3)nc2cc1OC.Cl | 167.2%
O=C(COCC1CC1)N1CCCC(n2ccnc2)C1 (stereo not drawn) | 8.162%
CC(=O)N1CCC2(CCCN(C(=O)CCN3CCCCC3)C2)C1 (stereo not drawn) | -26.8%
CCC(O)CN1CCN(C(=O)c2sccc2C(C)C)CC1 (stereo not drawn) | 113.4%
Cc1noc(C(C)Nc2ccc3oc(C)nc3c2)n1 (stereo not drawn) | 8.533%
N#Cc1ccc(CCC(=O)N2CCCC(n3cncn3)C2)cc1 (stereo not drawn) | 122.1%
CN(C)[C@@H]1CO[C@H](CNC(=O)c2ccccc2)[C@H]1O | 9.178%
CCC(=O)NC(CC(C)C)c1cccs1 (stereo not drawn) | 11.67%
Cc1csc(CN2CCC[C@]3(C[C@@H](OCC4CC4)CO3)C2)n1.O=C(O)C(F)(F)F | 105.3%
CCc1ccc2c(C3CN(S(C)(=O)=O)C3)ncn2c1 | 15.67%
CCc1nc(CN2CCCN(c3cnc4ccccc4n3)CC2)no1 | -8.028%
Cc1ccc(C2(CN3CCN(Cc4cnc(C)n4C)CC3)CC2)cc1.Cl | 125%
COCC1CN(S(C)(=O)=O)Cc2ncn(CC3CC3)c21 (stereo not drawn) | -3.416%
COc1ccc2c(c1)OC1(CCN(Cc3ccc(C)cc3)CC1)CC2=O | 104.7%

Structure (SMILES) | Percent Effect
COc1cc2cc(C(=O)O)n(C)c2c(OC)c1OC | -1.189%
CCNS(=O)(=O)C1CCN(C(=O)c2ccc(CC)o2)C1 (stereo not drawn) | 1.453%
Oc1cccc(CNC2CCN(CCc3ccncc3)CC2)c1 | -20.44%
CNC1CCCN(Cc2noc(C3CC3)n2)C1.Cl (stereo not drawn) | -6.036%
COCc1noc(-c2ccc(N3CCCC3c3nccs3)nc2)n1 (stereo not drawn) | 1.711%
N[C@H]1CN(C(=O)c2ccccc2OCc2ccccc2)C[C@@H]1C1CC1 | 10.21%
CCOc1cc(C)ccc1NS(=O)(=O)c1cc(C)c(C(=O)O)s1 | -7.525%
COc1ccc(Oc2nccc3occc23)cc1CN1CCCC1 | 7.902%
Cc1cnc(C(=O)N2CCC(COCc3ccccc3)C2)cn1 (stereo not drawn) | 0.6759%
CCOCCN1CCN(CCc2nc3ccccc3c(=O)[nH]2)CC1 | -16.1%
CCCNC(=O)c1ccc(-c2ccco2)[nH]c1=O | 7.034%
COc1cccn(CC(=O)N(C)CCOc2cc(C)cc(C)c2)c1=O | -7.697%
CO[C@H]1CN(C(=O)c2ccc(-c3cc[nH]n3)cc2)CC[C@H]1N | 5.265%
CCNC(=O)Cc1ccc(NC(=O)NC(CC)CC)cc1 | 3.76%
Cc1cccc(CN2CCC(c3csc4nccn34)CC2)n1.O=CO | 151.3%
N#CCSCCCN1CCN(C(=O)C2CCCC2)CC1 | -2.265%
O=C(N[C@@H]1CN(Cc2c[nH]nc2-c2ccccc2)C[C@H]1O)c1cc[nH]n1 | 121.8%
N[C@H]1CN(S(=O)(=O)c2ccccc2)C[C@@H]1C1CC1 | -7.486%
COC(=O)c1ccc(S(=O)(=O)N2CCC(Oc3cccnn3)CC2)cc1 | -19.83%
FC(F)(F)C1CN(Cc2cnc3c(-c4ccccc4)cnn3c2)CCO1 (stereo not drawn) | 27.88%
COCCOCC(=O)Nc1ccc(F)cc1C | 92.33%
CCc1nc2c(c(NCc3nc(-c4cccnc4)no3)n1)CCNCC2 | -4.803%
Cn1c2c(ccc1=O)CC(NC(=O)Cc1ccsc1)CC2 (stereo not drawn) | -9.793%

Reference: ChEMBL document CHEMBL3988442, “University of Dundee, Small-Polar-MMV Screening Library” (2021)
